We go through five compounds from PubChem BioAssay.

Experiment [1] in a line: yeast TOR pathway RPL19A-GFP modulators, primary screen, cell-based, S. cerevisiae, multiplex flow cytometry (AID 1862; in the data active = percent of DMSO control GFP below about 86%;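 also: lower values mimic rapamycin by blocking the RPL19A rise seen in DMSO cells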). Conditions: S. cerevisiae RPL19A-GFP strain, flow cytometry fluorescence, 3 h; at 10 µM; stronger effect = lower value.
Experiment [2] is described as follows: modulators of MEP2-GFP levels in yeast, primary screen, S. cerevisiae, multiplex flow cytometry (AID 1867;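 active = GFP response, as percent of the DMSO control, above the screen-wide mean plus 3 SD, about 139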;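 also: median GFP channel fluorescence of barcode-gated MEP2-GFP cells measured by flow cytometry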). The note with it: S. cerevisiae MEP2-GFP strain, 3 h, at 10 µM, stronger effect = higher value, 100% means same as DMSO wells.
Experiment [3] is described as follows: modulators of CIT2-GFP expression in yeast, primary screen, S. cerevisiae, GFP fusion, multiplex flow cytometry (AID 1870;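 active = percent response above a set limit, the screen-wide mean plus 3 SD, cut at about 130% in these data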;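 also: barcoded CIT2-GFP strain pooled with four other GFP strains with rapamycin as positive control; median GFP fluorescence per well over plate mean of DMSO wells so 100% = DMSO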). The note with it: 3 h, at 10 µM, stronger effect = higher value. (In general: In flow cytometry, cells or beads pass a laser one at a time.)
The nature of experiment [4]: modulators of LAP4-GFP expression in yeast, primary screen, S. cerevisiae, multiplex flow cytometry (AID 1873;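 active = GFP signal, as percent of the solvent control, above the screen mean plus 3 SD, about 149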). Conditions: 3 h, at 10 µM, stronger effect = higher value.
The nature of experiment [5]: modulators of AGP1-GFP expression in yeast TOR pathway, primary screen, cell-based, multiplex flow cytometry, S. cerevisiae (AID 1887;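 active = GFP signal above the screen-wide mean plus 3 SD, that is over about 124.5% of the solvent control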;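 also: AGP1-GFP fusion strain of S. cerevisiae within a five-strain barcoded multiplex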). Conditions: 3 h, at 10 µM, stronger effect = higher value.
Experiment [6] can be described thus: inhibitors of CD8+ T cell-vesicle binding, pilot screen, LFA-1/ICAM-1 modulator project, MLPCN validation set, flow cytometry (AID 2523;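 active = response below a set limit, under 55% cells CD8-positive and vesicle-bound, and CD8 cells' 90th-percentile brightness under 279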;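 as to vesicle binding response: mean PE anti-B7-1 fluorescence of CD8+ cells relative to row control; 100% = QL9-loaded vesicles with DMSO vehicle in the same plate row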). Conditions: 2C mouse CD8+ T cells, at 7 µM, stronger effect = lower value; double positive events: measured here: CD8+/vesicle+ event percentage.
For experiment [7], the target named is Integrin beta-1 (Homo sapiens) + Integrin alpha-4 (Homo sapiens) (UniProt P13612+P05556). In words: inhibition of HUTS-21 binding to VLA-4, pilot screen, VLA-4 allosteric modulator project, U937 cells, HUTS-21 mAb, flow cytometry, validation set (AID 2674;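 active = inhibition above 50%, about 3 SD of the validation set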;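 also: antibody binding induced by the VLA-4 ligand LDV present at three times its Kd; 0% = LDV ligand with antibody and no compound and 100% = antibody without LDV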). The note with it: HUTS-21 LIBS mAb binding, at 6.7 µM, stronger effect = higher value, binding induced by LDV ligand.
Chain of Integrin beta-1 (Homo sapiens) + Integrin alpha-4 (Homo sapiens) (P05556 whole entry, looked up): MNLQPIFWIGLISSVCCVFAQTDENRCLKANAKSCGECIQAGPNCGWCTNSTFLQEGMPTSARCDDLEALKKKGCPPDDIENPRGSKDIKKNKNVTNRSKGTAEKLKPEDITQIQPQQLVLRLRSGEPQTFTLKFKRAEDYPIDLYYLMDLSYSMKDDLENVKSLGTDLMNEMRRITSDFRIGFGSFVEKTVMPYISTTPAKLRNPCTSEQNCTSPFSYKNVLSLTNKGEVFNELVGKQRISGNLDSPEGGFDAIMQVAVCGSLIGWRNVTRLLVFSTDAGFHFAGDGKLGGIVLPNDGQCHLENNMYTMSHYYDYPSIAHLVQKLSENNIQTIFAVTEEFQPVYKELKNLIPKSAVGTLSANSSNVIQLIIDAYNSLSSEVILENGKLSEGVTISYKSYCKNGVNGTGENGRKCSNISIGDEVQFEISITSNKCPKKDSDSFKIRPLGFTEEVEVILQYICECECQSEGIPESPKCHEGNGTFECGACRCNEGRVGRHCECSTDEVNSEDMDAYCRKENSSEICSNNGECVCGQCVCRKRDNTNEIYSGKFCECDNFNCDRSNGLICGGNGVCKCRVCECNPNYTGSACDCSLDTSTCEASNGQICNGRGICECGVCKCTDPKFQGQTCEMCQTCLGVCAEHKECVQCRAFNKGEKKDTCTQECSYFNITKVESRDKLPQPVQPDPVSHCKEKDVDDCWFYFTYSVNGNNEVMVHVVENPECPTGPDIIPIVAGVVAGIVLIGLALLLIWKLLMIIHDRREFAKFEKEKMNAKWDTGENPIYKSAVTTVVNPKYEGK
Chain of Integrin beta-1 (Homo sapiens) + Integrin alpha-4 (Homo sapiens) (P13612 whole entry, looked up): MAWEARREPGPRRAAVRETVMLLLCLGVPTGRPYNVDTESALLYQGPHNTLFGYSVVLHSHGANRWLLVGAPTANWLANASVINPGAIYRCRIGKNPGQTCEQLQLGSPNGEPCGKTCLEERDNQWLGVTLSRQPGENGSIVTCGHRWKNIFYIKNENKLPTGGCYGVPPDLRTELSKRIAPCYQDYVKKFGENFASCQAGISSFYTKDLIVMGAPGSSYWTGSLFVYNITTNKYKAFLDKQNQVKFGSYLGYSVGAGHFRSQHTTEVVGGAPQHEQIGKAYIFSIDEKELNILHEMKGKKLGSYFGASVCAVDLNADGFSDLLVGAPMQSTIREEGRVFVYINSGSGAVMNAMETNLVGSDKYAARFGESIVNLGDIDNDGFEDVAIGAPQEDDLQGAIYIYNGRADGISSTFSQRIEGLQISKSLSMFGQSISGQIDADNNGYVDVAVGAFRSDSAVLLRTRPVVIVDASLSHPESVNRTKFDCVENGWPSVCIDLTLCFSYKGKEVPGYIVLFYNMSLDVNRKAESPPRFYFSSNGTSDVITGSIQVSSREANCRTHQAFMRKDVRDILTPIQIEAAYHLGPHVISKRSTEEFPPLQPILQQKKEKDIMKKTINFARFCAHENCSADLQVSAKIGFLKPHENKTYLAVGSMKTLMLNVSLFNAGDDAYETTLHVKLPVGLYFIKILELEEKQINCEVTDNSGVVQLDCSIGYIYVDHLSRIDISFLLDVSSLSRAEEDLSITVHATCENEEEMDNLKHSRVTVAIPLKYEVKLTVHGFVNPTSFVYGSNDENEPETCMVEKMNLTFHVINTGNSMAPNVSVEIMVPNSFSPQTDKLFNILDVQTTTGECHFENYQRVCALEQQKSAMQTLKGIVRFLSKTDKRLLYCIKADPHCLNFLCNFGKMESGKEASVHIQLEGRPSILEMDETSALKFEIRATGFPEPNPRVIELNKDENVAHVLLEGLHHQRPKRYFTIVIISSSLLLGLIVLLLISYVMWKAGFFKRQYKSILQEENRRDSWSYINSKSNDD

Experiment [8] can be described thus: superoxide lowering in aged yeast cells, pilot screen, validation compound set (AID 2706;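 active = superoxide response below 65% of plate, a cut near 3 SD across the whole screen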;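 also: yeast exposed to compound for one week at 30 degrees C before staining; 100% = mean of all compound wells on the same plate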). Conditions: S. cerevisiae aging, superoxide DHE fluorescence; at 10 µM; stronger effect = lower value.
Experiment [9] addresses Beta-adrenergic receptor kinase 1 (Homo sapiens) (UniProt P25098). In words: GRK2 binders displacing RNA aptamer, biochemical, validation, human GRK2, bead flow cytometry (AID 488806;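 active = aptamer binding inhibition above 30%, about 3 SD of noise from non-fluorescent compounds; inactive = inhibition at or below 30%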). Conditions: bead-bound GRK2, FAM-aptamer displacement, at 10 µM, stronger effect = higher value.
The target of experiment [10] is Beta-2 adrenergic receptor (Homo sapiens) (UniProt P07550). In words: beta2AR agonists driving receptor internalization, pilot screen, cell-based, FAP fluorogen, flow cytometry, validation set (AID 504459;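 active = percent response above 42, roughly 3 SD of non-fluorescent test compounds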;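 also: agonist-driven loss of surface beta2AR via internalization measured by FAP dye flow cytometry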). Conditions: Am2.2-beta2AR cells, FAP surface receptor flow cytometry; at 10 µM; stronger effect = higher value.
Chain of Beta-2 adrenergic receptor (Homo sapiens) (P07550 whole entry, looked up): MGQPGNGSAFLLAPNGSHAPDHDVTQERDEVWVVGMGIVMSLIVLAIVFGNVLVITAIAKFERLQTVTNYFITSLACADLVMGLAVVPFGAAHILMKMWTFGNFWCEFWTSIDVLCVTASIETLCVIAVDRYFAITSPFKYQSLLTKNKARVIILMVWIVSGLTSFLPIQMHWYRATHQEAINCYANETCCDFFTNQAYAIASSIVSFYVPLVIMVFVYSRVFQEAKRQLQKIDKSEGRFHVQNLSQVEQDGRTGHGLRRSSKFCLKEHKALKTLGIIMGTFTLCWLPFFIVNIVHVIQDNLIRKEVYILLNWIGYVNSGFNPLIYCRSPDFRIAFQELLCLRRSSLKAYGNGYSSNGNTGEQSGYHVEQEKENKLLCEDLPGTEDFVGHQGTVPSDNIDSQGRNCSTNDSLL
In experiment [11] the target is AP-2 complex subunit beta (Homo sapiens) (UniProt P63010). In words: inhibitors of arrestin peptide binding to AP2, pilot screen, biochemical, validation set, GST-AP2 beads, flow cytometry (AID 504541;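 active = inhibition above 54%, about 3 SD of non-fluorescent compounds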;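 also: AP2 carries R879A mutation and is captured from E. coli lysate; bead-bound FITC arrestin peptide fluorescence measuring arrestin peptide binding to AP2; 0% = DMSO wells and 100% = excess unlabeled arrestin peptide control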). Conditions: FITC arrestin peptide, at 10 µM, stronger effect = higher value, AP2 beta2 appendage fragment, R879A mutant.
Chain of AP-2 complex subunit beta (Homo sapiens) (P63010 whole entry, looked up, the tested form may be a part, one chain of several): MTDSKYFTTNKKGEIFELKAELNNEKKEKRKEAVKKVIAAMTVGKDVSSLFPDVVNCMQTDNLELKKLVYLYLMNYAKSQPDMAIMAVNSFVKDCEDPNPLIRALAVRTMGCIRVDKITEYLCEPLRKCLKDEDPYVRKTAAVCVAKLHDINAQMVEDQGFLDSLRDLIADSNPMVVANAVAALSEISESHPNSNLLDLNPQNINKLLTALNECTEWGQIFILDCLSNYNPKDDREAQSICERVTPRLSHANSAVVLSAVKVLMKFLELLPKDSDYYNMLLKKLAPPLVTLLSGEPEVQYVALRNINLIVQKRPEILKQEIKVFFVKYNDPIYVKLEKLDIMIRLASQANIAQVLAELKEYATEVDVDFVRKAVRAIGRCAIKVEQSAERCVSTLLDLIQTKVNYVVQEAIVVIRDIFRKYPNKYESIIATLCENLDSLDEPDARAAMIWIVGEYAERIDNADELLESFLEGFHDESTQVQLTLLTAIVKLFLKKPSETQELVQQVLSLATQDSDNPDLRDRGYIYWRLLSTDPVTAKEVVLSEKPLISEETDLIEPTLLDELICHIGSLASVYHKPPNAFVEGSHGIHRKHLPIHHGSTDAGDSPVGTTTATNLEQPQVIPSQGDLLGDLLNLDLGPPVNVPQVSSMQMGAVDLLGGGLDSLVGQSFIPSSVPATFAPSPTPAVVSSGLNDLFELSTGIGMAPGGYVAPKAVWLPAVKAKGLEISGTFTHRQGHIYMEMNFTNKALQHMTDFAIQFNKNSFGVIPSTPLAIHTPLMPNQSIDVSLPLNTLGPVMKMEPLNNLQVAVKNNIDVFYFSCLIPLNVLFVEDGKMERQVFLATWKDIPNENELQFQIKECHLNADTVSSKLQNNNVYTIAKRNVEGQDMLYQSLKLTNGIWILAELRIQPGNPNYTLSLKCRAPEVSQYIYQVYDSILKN
Experiment [12] in a line: yeast V-ATPase proton transport modulators, S. cerevisiae, pHLuorin, HTS validation (AID 504600; in the data active = response above about 15%;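 also: plate controls were DMSO for no effect and reference compound for full effect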). Conditions: S. cerevisiae pHLuorin cytosolic pH, at 10 µM, stronger effect = higher value.
The subject of experiment [13] is anti-desmoglein-3 scFv antibody binding to human DSG3. In words: inhibitors of anti-DSG3 scFv binding to DSG3, pilot screen, biochemical, validation compound set, bead-based, flow cytometry (AID 588368;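 active = binding below the plate cutoff, the plate median minus 3 SD, with a reading above zero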;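 also: signal is the median channel fluorescence of bead-bound GFP antibody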). Conditions: Protein G beads, DSG3-Fc, scFv-GFP binding, at 10 µM, stronger effect = lower value.
Experiment [14] is described as follows: inhibitors of fungal efflux pumps CDR1, CDR2, MDR1, pilot screen, validation compound set, multiplex, phenotypic (AID 588506;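 active = efflux inhibition above 0.42, the validation set average plus 4 SD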;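 also: Nile Red retained in cells so higher fluorescence means more efflux inhibition; 0 = negative control wells and 1 = enniatin B 25 µM full block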). The note with it: S. cerevisiae pump-expressing triplex, Nile Red efflux flow cytometry; at 10 µM; stronger effect = higher value; the pumps come from Candida albicans.
Experiment [15] deals with ATP-binding cassette sub-family B member 6 (Homo sapiens) (UniProt Q9NP58). In words: ABCB6 transporter inhibitors, pilot screen, K562-ABCB6 cells, flow cytometry, validation set (AID 588550;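 active = inhibition above the screen-wide mean plus 3 SD, about 51%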;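 also: 0% = DMSO wells and 100% = benzethonium chloride 70 µM positive control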). The note with it: K562-ABCB6 porphyrin accumulation, 1 h, at 10 µM, stronger effect = higher value.
Chain of ATP-binding cassette sub-family B member 6 (Homo sapiens) (Q9NP58 whole entry, looked up): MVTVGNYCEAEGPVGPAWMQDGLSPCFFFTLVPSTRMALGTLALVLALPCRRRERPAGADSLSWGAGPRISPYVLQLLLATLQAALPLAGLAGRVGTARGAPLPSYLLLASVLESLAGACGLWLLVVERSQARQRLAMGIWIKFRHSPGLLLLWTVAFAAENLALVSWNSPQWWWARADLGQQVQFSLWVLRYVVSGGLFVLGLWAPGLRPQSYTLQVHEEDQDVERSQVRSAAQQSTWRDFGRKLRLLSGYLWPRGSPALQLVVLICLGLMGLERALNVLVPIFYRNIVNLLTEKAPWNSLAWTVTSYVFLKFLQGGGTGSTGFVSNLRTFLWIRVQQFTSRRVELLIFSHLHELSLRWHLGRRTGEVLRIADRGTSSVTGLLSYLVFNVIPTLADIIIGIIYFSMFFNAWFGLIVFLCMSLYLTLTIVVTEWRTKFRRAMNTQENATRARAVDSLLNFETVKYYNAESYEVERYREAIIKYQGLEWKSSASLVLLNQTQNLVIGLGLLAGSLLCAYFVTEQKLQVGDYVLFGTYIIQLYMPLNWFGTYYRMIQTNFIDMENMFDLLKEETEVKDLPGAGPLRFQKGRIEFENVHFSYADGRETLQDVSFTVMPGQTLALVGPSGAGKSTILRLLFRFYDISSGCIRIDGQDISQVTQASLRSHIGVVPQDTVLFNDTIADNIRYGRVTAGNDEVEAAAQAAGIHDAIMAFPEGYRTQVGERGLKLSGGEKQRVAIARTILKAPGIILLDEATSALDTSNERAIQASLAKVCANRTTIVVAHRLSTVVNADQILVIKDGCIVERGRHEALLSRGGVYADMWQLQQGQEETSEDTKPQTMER
The nature of experiment [16]: promoters of myeloid differentiation in arrested cells, primary screen, cell-based, GFP/MAC1 double positive, flow cytometry, validation set (AID 588685).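 Also: compound exposure lasts four days before antibody staining and flow analysis; 0% = DMSO wells and 100% = 5 µM fulvestrant positive control.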 The note with it: ER-HoxA9 marrow cells, stronger effect = higher value, normalized: vehicle 0, fulvestrant 100.

Usually inhibition stands for the change of the read-out against control, counted positive when it falls.

Inconclusive results are not listed. Active and inactive are the calls of the source.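 The calls were made as follows, unless noted: active = differentiation response of at least 50%, scaled between solvent and reference control, from cells with both markers; inactive = the rest.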

Chain of Beta-adrenergic receptor kinase 1 (Homo sapiens) (P25098 whole entry, looked up): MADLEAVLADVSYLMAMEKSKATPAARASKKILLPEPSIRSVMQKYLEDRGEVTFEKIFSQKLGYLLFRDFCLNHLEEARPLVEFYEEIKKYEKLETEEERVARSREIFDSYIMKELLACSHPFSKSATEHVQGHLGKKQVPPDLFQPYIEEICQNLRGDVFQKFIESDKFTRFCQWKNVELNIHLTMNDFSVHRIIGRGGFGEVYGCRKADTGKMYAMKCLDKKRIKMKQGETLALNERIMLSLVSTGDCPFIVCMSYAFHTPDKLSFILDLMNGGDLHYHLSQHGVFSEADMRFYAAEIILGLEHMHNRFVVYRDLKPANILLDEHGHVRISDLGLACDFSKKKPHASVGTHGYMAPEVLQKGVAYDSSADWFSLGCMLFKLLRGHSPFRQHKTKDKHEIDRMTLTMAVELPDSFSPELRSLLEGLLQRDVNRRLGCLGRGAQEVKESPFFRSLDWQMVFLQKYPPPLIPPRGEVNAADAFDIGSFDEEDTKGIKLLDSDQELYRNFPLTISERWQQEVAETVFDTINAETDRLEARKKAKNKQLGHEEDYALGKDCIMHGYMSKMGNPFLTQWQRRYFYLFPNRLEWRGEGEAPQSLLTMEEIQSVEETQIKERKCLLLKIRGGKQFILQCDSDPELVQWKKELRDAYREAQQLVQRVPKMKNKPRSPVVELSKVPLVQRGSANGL

With `O=C1OC(Nc2ccc3c(c2)OCO3)c2ccccc21` (stereo not given), the percent of DMSO control GFP in experiment [1] was 99.4% (inactive). The GFP response vs DMSO in experiment [2] is 105% (inactive); in [4], 114% (inactive). Besides, the percent response of DMSO control in experiment [3] is 93.1% (inactive). For the same compound, the GFP response, % of DMSO in [5] is 97.3% (inactive). In experiment [6], this compound gave a double positive events of 63.1%. Further, the vesicle binding response in experiment [6] is 185% (inactive). The inhibition in experiment [7] was -22.2% (inactive); in experiment [11], -3.85% (inactive); in [15], -1% (inactive). In addition, the superoxide response (% of plate) in experiment [8] was 99.6% (inactive). Moreover, the aptamer binding inhibition in experiment [9] was 3% (inactive). Also, the response in [10] was 10.6% (inactive); in experiment [12] it was 0.82% (inactive). In addition, the binding (% of control) in experiment [13] is 100% (inactive). In addition, the efflux inhibition (fraction of control) in [14] was 0.02 (inactive). For the same compound, the differentiation response in experiment [16] was 21.8% (inactive).

Regarding `CN(C)CC/C=C1\c2ccccc2Sc2ccc(Cl)cc21`, in experiment [1], the percent of DMSO control GFP was 104% (inactive). The GFP response vs DMSO was 110% (inactive) in experiment [2] and 106% (inactive) in experiment [4]. For the same compound, the percent response of DMSO control in experiment [3] is 103% (inactive). In addition, in experiment [5], the GFP response, % of DMSO is 106% (inactive). For the same compound, the double positive events in experiment [6] is 64.5%. Also, in experiment [6], the vesicle binding response is 157% (inactive). Moreover, the inhibition in [7] was 9.63% (inactive); in experiment [11], 54.9% (active); in experiment [15], 9% (inactive). Also, in experiment [8], the superoxide response (% of plate) is 88.7% (inactive). For the same compound, the aptamer binding inhibition in [9] is -5% (inactive). Further, the response in experiment [10] is 19.9% (inactive); in [12], -15.9% (inactive). Besides, in experiment [13], the binding (% of control) was 106% (inactive). Besides, the efflux inhibition (fraction of control) in experiment [14] is 0.08 (inactive). For the same compound, the differentiation response in [16] was -17.7% (inactive).

As for `O=C(CN1C(=O)C2CCc3[nH]c4ccccc4c3C2C1=O)N1CCCC1` (stereo not given), the percent of DMSO control GFP in experiment [1] is 89.1% (inactive). Further, the results for the GFP response vs DMSO in experiment [2] and in experiment [4] were 121% (inactive) and 78.1% (inactive), respectively. For the same compound, the percent response of DMSO control in experiment [3] is 106% (inactive). Further, the GFP response, % of DMSO in experiment [5] was 87.3% (inactive). In addition, the double positive events in experiment [6] was determined as 48%. Also, in [6], the vesicle binding response is 72.2% (active). Also, the inhibition is 22.9% (inactive) in [7], -3.8% (inactive) in experiment [11] and 9% (inactive) in experiment [15]. Further, the superoxide response (% of plate) in experiment [8] was 95.1% (inactive). In addition, the aptamer binding inhibition in experiment [9] is 3% (inactive). The values for the response in experiment [10] and in [12] were -15.3% (inactive) and -4.07% (inactive), respectively. For the same compound, the binding (% of control) in experiment [13] is 103% (inactive). Also, the efflux inhibition (fraction of control) in experiment [14] is 0.09 (inactive). Moreover, the differentiation response in experiment [16] was 4.91% (inactive).

Turning to `COc1ccc(OC(C)C(=O)Nc2ccccc2F)cc1` (stereo not given), in experiment [1], the percent of DMSO control GFP is 102% (inactive). The GFP response vs DMSO is 99.7% (inactive) in [2] and 108% (inactive) in experiment [4]. Moreover, the percent response of DMSO control in experiment [3] was 102% (inactive). Also, the GFP response, % of DMSO in experiment [5] was 99.3% (inactive). For the same compound, the double positive events in experiment [6] amounted to 58.4%. In experiment [6], the vesicle binding response is 151% (inactive). Moreover, the inhibition in [7] is 25.7% (inactive); in [11] it was -5.67% (inactive); in experiment [15], 8% (inactive). In addition, the superoxide response (% of plate) in [8] was 90.6% (inactive). Besides, the aptamer binding inhibition in [9] was 0% (inactive). The response is 6.77% (inactive) in experiment [10] and 0.03% (inactive) in experiment [12]. The binding (% of control) in [13] is 104% (inactive). Also, the efflux inhibition (fraction of control) in experiment [14] is -0.15 (inactive). The differentiation response in [16] was -6.03% (inactive).

For the compound `CC(=O)SC1CC2=CC(=O)CCC2(C)C2CCC3(C)C(CCC34CCC(=O)O4)C12` (stereo not given), in experiment [1], the percent of DMSO control GFP is 103% (inactive). The results for the GFP response vs DMSO in [2] and in [4] were 103% (inactive) and 109% (inactive), respectively. Further, in experiment [3], the percent response of DMSO control was 107% (inactive). Also, the GFP response, % of DMSO in experiment [5] is 107% (inactive). Also, the double positive events in experiment [6] was 64.4%. Further, in experiment [6], the vesicle binding response is 247% (inactive). Moreover, the figures for the inhibition in [7], in experiment [11] and in [15] were -3.57% (inactive), -8.52% (inactive) and -3% (inactive), respectively. For the same compound, the superoxide response (% of plate) in experiment [8] is 98.5% (inactive). The aptamer binding inhibition in [9] is 5% (inactive). The response is -4.96% (inactive) in experiment [10] and 1.6% (inactive) in experiment [12]. Besides, in experiment [13], the binding (% of control) was 100% (inactive). In experiment [14], the efflux inhibition (fraction of control) is -0.04 (inactive). Besides, the differentiation response in experiment [16] is 3.18% (inactive).
